Assay results as given in PubChem BioAssay (NCI).
This is part of a sample that, as a whole, favours compounds with a hit. Of some 83,000 tested, about 20% had one in any assay.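 Cell lines were cultured in 96-well plates, exposed to a single compound concentration, and assessed for percent growth 48 hours later.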 Values without a mark were called inactive. Calls of active or inactive are those of the source. Rule for the calls: active = growth percent below 10; inactive = the rest.

System: HL-60(TB) leukemia
Experiment: NCI-60 one-dose screen, 48 h (100 = growth as untreated, 0 = no growth, -100 = all killed)
Settings: 10 µM unless noted

| Compound | growth |
| --- | --- |
| C(=C\c1ccncc1)/c1ccncc1 | 105% |
| CC(C)(C)c1nn(-c2ccccc2)c2c1COCN2Cc1ccc(Cl)cc1 | 43.5% |
| Cn1c(-c2ccccc2)c(/C=C/C2=[N+](C)c3ccccc3C2(C)C)c2ccccc21 | -52.5% (active) |
| COc1ccc(Cl)cc1Nc1nc(C(F)(F)F)ccc1C(=O)N/N=C/c1ccc(N(C)C)cc1 | 85.4% |
| COc1ccc(-c2cc(-c3nnc(SCC(=O)Nc4ccc(/C(C)=N\O)cc4)o3)c3ccccc3n2)cc1 | 104% |
| Cc1cc(=O)oc2cc(OCc3cn(CC(O)CO)nn3)ccc12 (stereo not drawn) | 110% |
| CO[C@H]1NC(=O)N(S(=O)(=O)c2ccc(Cl)cc2)[C@@H]1OC | 105% |
| CCCCC[n+]1ccc(SCC(=O)N(C)c2ccc(Oc3ccccc3)cc2)c2ccccc21 | 3.74% (active) |
| O=C(CN1C(=O)S/C(=C\C(Cl)=C\c2ccccc2)C1=O)NCCCn1ccnc1 | -4.78% (active) |
| Cc1cc(NCCN(C(C)C)C(C)C)nc(/N=C(\N)Nc2ccc(Cl)c(C(F)(F)F)c2)n1 | -87.9% (active) |
| OCC(CO)(CCl)CCl | 96.3% |
| O=C(O)CCCN1C(=O)NC2(C1=O)c1ccccc1-c1ccccc12 | 101% |
| COc1ccc(CNc2nc3ccccc3c3c(=O)c4ccccc4sc23)cc1OC | 98.9% |
| Nc1ncnc2c1ncn2C1OC(COC(c2ccccc2)(c2ccccc2)c2ccccc2)C(O)C1O (stereo not drawn) | 8.77% (active) |
| Cn1cc(-c2nonc2-c2cn(C)c3ccc(F)cc23)c2ccccc21 | -24.3% (active) |
| CCN(CC)CCNc1ccc(Cl)cc1Cl | 92.9% |
| COc1ccc(C2C(C#N)=C(N)Oc3c2sc2c(Br)cccc32)cc1 (stereo not drawn) | -9.13% (active) |
| Nc1ncnc2c1c(-c1ccc(Oc3ccccc3)cc1)nn2C[C@@H]1SSC[C@@H]1O | -0.213% (active) |
| CCc1nc2ccccc2[nH]1 | 105% |
| N#Cc1nc(-c2ccc(F)cc2)oc1S(=O)(=O)N1CCN(c2ccc(F)cc2)CC1 | 52.3% |
| Cc1nc(Nc2ccc(S(=O)(=O)Nc3cc(C)on3)cc2)c2ccccc2n1 | 101% |
| COc1ccc(CCNc2nc3c(c(=O)n(Cc4ccc(Br)cc4)c(=O)n3C)n2C)cc1OC | 28.6% |

| Compound | growth |
| --- | --- |
| C#C[C@@]1(O)[C@@H](CO)O[C@@H](n2ccc3c(N)ncnc32)[C@@H]1O | -25.5% (active) |
| NNC(=O)C1CC2c3ccccc3C1c1ccccc12 (stereo not drawn) | 113% |
| COc1ccc2[nH]c(-c3ccccc3)c(C=C(C#N)C#N)c2c1 | -49.1% (active) |
| CCN1CCN(Cc2ccc(NC(=O)Nc3nc(-c4cc(OC)c(OC)c(OC)c4)cs3)cc2C(F)(F)F)CC1 | 8.19% (active) |
| Cc1ccc2oc(=O)cc(/C(=C3/C=CC=N3)c3ccc[nH]3)c2c1 | -13.6% (active) |
| Nc1ncc(-c2ccc3ncnc(Nc4ccc(F)c(Cl)c4)c3c2)cn1 | 103% |
| C=C1C(=O)O[C@H]2[C@H]1CC/C(COC(=O)NCCc1ccc(Br)cc1)=C\CC[C@@]1(C)O[C@@H]21 | -14% (active) |
| Oc1[nH]c2ccc(Cl)cc2c1/C=c1/ccc2c(c1)N=C(c1cccs1)N=2 | 98.4% |
| COc1cc(C(=O)/C=C/c2cccnc2Nc2ccccc2)cc(OC)c1OC | -31.2% (active) |
| CC(C)N=C1CCCC1C(=S)SSC(=S)C1CCCC1=NC(C)C (stereo not drawn) | 75.8% |
| Cc1nc(Nc2ccc(N)cc2)c2ccccc2n1 | 62% |
| Cc1ccc(NC(=O)c2cc(-c3nc4ccccc4s3)c(=O)n(NS(=O)(=O)c3ccc(Cl)cc3)c2N)cc1 | 101% |
| COc1cc2c(cc1OC(C)=O)C(=O)CCCC2 | 143% |
| Cc1[nH]n(C(=S)Nc2nc3cc(Cl)c(F)cc3s2)c(=O)c1N=Nc1ccc(F)c(Cl)c1 | 127% |
| O=C(CCl)N1c2ccccc2Sc2ccc3ccccc3c21 | -44.1% (active) |
| C=C(CNCCc1ccc(O)cc1)[C@@H]1CC[C@]2(CO)CC[C@]3(C)[C@H](CC[C@@H]4[C@@]5(C)CCC(NCCc6ccc(O)cc6)C(C)(C)[C@@H]5CC[C@]43C)[C@@H]12 (stereo partly drawn) | -65.2% (active) |
| COc1ccc(-c2cc(=O)oc3c4c(ccc23)OCN(Cc2ccc(F)cc2)C4)cc1 | 47.9% |
| CN1c2ccccc2C(C)(C)C12C=Cc1cc(O)ccc1O2 (stereo not drawn) | -30.1% (active) |
| CC1=C2[C@@H](CC1)[C@]1(C)O[C@@](C3CCCCC3)(C[C@H]1OC(=O)CO)[C@H]2OC(=O)/C=C/c1ccccc1 | 82.5% |
| CCCCCC(=O)Oc1ccc(/C(=C(/C)Cc2ccc(OC)cc2)c2ccc(OCCCN(C)C)cc2)cc1 | 62% |
| O=C(CCl)Oc1ccc(OC(=O)CCl)cc1 | 8.83% (active) |
| Nc1cc(O)cc(O)c1 | 98.6% |

| Compound | growth |
| --- | --- |
| N#CC1=C(N)Oc2c(ccc3ccccc23)C1c1ccccc1 (stereo not drawn) | -22.3% (active) |
| Nc1c(C(=O)Nc2cccc3ccncc23)sc2nc3c(cc12)C(=O)CCC3 | 14.7% |
| NC(=NCCCOc1ccc(F)cc1)Nc1ccc(I)cc1 | 72.6% |
| CCCCCCNC(=O)Oc1ccc(/C(=C(\C)c2ccccc2)c2ccc(OCCCN(C)C)cc2)cc1 | 78% |
| CCN1CCN(c2nc(NNC(=O)c3ccccc3)nc(N3CCN(C(c4ccccc4)c4ccccc4)CC3)n2)CC1 | 23.3% |
| Cc1cc(N2CCCCC2)nc(N(CCNc2ccnc3cc(Cl)ccc23)Cc2ccco2)n1 | -46.3% (active) |
| CC[C@H](C)C(=O)O[C@H]1CCC=C2C=C[C@H](C)[C@H](CC[C@@H]3CC=CC(=O)O3)[C@H]21 | -0.21% (active) |
| CC1(C)C2CC=C(/C=N/NC(=O)C3CCC(=O)N3)C1C2 (stereo not drawn) | 101% |
| O=C1NC(=O)C(Cc2ccccc2)(Cc2ccccc2)N1 | 122% |
| COc1ccc(-n2cc(-c3ccc(Cl)c(Cl)c3)[nH]c2=O)cc1OC | 179% |
| Cc1ccc(C)c2c1CCC2C(C)C (stereo not drawn) | 108% |
| N#CSc1cc(S(N)(=O)=O)ccc1N | 81.2% |
| CCCC#CCN(CC)CC | 96.6% |
| COC(=O)Nc1ccc(NC(=O)OC)cc1 | 95.9% |
| CC(C)C(=O)OCCOc1ccc(C(C)(C)C)cc1 | 107% |
| COc1ccc(/C=C/C(=O)c2ccc(B(O)O)cc2)cc1O | 37.7% |
| COC(=O)c1c2c(c[n+]([O-])c1C)C(=O)C=C(NCc1ccccc1)C2=O | -49.4% (active) |
| COc1cc(-c2nc3ccccc3s2)ccc1NC(=O)COc1ccc(Cl)cc1 | 56.3% |
| CN1/C(=C/C=C/c2n(Cc3ccc4ccccc4c3)c(Cl)c(Cl)[n+]2Cc2ccc3ccccc3c2)Oc2ccccc21 | 98.9% |
| O=C(CSc1nnc(Nc2ccccc2)s1)NCCc1ccc(F)cc1 | 110% |
| S=c1nc2[nH]c3ccccc3c2n[nH]1 | 148% |
| Clc1ccc(Nc2nc(Nc3ccc(Cl)cc3)nc(Nc3ccc(-c4cc(-c5cccc(Cl)c5)on4)cc3)n2)cc1 | -50% (active) |

| Compound | growth |
| --- | --- |
| C[C@H]1OC(=O)/C=C/[C@@H](O)[C@@H](O)CCCCCCCC[C@@H]1O | 99.6% |
| Cc1ccc(OCCn2c(C)nn(-c3ccc(Cl)cc3)c2=O)cc1 | 114% |
| CC(C)(C)c1ccc(/C=C/C(=O)Nc2ccc(O)cc2)cc1 | -12.6% (active) |
| CCOC(=O)N1C/C(=C/c2ccc(F)cc2)C(=O)/C(=C/c2ccc(F)cc2)C1 | 4.58% (active) |
| CN1CCOCCOCCOc2ccccc2NC(=O)c2nc(cnc2N)-c2ccc(cc2)S1(=O)=O | -22.2% (active) |
| NC(=O)c1c(NC(=O)c2ccc(C(F)(F)F)cc2Cl)sc2c1CCC(=O)C2 | -12.9% (active) |
| COc1cc2c3c(c4c5ccccc5[nH]c4c2c(OC)c1OC)C(=O)N(O)C3=O | 51.7% |
| Cc1[nH]c(C2CC(c3ccc(C(F)(F)F)c(F)c3)=NN2c2ccccc2)c(C)c1C(=O)NCC(F)(F)F (stereo not drawn) | 87.6% |
| Cc1ccnc(Nc2ccc([N+](=O)[O-])c(NCCN3CCOCC3)n2)c1 | -14.9% (active) |
| COc1nc(N)nc(-n2c(-c3ccc(C)cc3)nc3ccccc32)c1NCc1ccc(C)cc1 | 101% |
| Cc1ccc(N2C3c4ccccc4N(S(=O)(=O)c4ccc(C)cc4)C2c2ccccc2N3S(=O)(=O)c2ccc(C)cc2)cc1 | 80.5% |
| O=C(O)COc1ccc(F)cc1 | 94.2% |
| Cc1cc(C)c(C=O)c(C)c1 | 84.1% |
| Cc1cc(O[C@@H]2O[C@@H](C)[C@H](O)[C@@H](O)[C@H]2O)c2c3c(c(O[C@@H]4O[C@@H](C)[C@H](O)[C@@H](O)[C@H]4O)cc2c1)C(=O)c1c(O)cccc1C3=O | 64.9% |
| CC(C)(C)OC(=O)N1C/C(=C\c2ccoc2)C(=O)/C(=C/c2ccoc2)C1 | 87.6% |
| c1c(-c2cc(C3CC3)[nH]n2)n[nH]c1C1CC1 | 78.4% |
| Cc1ccn2c3c(c(C(=O)O)c2c1)C(=O)c1ccccc1C3=O | 73.2% |
| Cn1c2ccccc2c2c3c(c4c5cccnc5[nH]c4c21)C(=O)N(O)C3=O | 17.2% |
| COc1ccc(C/C(C)=C(\c2ccc(OCCN3CCCCCC3)cc2)c2ccc(OC(=O)C3CCCCC3)cc2)cc1 | 17.1% |
| COc1cc2nc(C(=O)N3CCCCC3)cc(Nc3ccccc3)c2cc1OC | 96.8% |
| CSc1ncc(C)c(Nc2ccc(Cl)cc2)n1 | 112% |
| O=C(Nc1ccccc1Cl)Oc1ccc2ccccc2c1 | 72.3% |
